{
  "source": "PubChem BioAssay AID489012",
  "about": "(National Center for Advancing Translational Sciences (NCATS), 2010)",
  "note": "Records with an inconclusive call do not appear. Unmarked numbers belong to inactive results. The source made the active and inactive calls. Calls come from the whole dose curve; as a rule, active = well fitted activation curve with a large enough effect; inconclusive = small, poorly fitted or top-dose-only effect; inactive = no such curve, though single readings can be large or run the other way. Potency is the fitted concentration of half-maximal effect.",
  "data": [
    {"biological_target": "Relaxin receptor 1 (Homo sapiens) (UniProt Q9HBX9)", "sequence (Q9HBX9 whole entry, looked up)": "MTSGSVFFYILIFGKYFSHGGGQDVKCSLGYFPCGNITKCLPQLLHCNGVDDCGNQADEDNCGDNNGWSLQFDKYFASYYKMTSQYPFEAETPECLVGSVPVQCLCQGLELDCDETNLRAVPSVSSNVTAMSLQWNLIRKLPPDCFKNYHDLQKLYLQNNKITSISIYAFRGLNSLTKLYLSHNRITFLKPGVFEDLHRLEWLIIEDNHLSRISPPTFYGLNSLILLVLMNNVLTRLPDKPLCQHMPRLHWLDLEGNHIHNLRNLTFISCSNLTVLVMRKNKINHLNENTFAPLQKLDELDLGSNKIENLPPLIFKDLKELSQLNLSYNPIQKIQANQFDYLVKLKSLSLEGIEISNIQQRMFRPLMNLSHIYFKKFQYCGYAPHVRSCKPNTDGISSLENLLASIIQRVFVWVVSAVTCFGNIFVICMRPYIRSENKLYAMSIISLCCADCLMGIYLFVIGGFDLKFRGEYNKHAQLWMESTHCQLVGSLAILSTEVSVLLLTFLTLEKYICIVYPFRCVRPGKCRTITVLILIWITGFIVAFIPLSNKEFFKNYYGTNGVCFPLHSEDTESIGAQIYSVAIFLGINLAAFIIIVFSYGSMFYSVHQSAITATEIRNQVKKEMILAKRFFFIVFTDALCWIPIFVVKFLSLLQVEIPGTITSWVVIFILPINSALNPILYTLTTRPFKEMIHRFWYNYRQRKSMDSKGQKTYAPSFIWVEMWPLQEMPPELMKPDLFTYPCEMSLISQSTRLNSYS", "assay": "qHTS Assay for Agonists of the Relaxin Receptor RXFP1: RXFP1 Hit Validation; note: nearly all actives have a fitted effect of over 65% in size;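 for activation: cAMP rise lowers the TR-FRET signal in lysed cells with PDE4 inhibitor present; 0% = buffer-only basal and 100% = 29 nM porcine relaxin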", "conditions": "HEK293T-RXFP1 cAMP TR-FRET, 30 min; series mostly up to 45 µM; activation: at the top concentration", "text": "NIH Chemical Genomics Center [NCGC] NIH Molecular Libraries Probe Production Centers Network [MLPCN] MLPCN Grant: R03 MH085705-01A1 Assay Submitter (PI): Alexander Agoulnik NCGC Assay Overview: The relaxin hormone is involved in the variety of biological functions in normal tissues and diseases. The role of relaxin is well-established in female reproduction and parturition, mammary gland and endometrial development, maintenance of myometrial quiescence during pregnancy. Relaxin signaling through its G protein-coupled receptor (GPCR) RXFP1 results in ECM remodeling through regulation of collagen deposition, cell invasiveness, proliferation and overall tissue homeostasis. […] Recombinant human relaxin (rhRlx) is currently being tested in clinical trials as a protective agent in congestive heart failure, in treating severe preeclampsia, and as an anti-fibrotic agent in systemic sclerosis. Upon relaxin binding RXFP1 activation leads to the activation of adenylate cyclase (AC) via Gs. cAMP will activate PKA, which phosphorylates many signaling proteins. Thus, detection of cAMP increase is an easy and reliable indication of relaxin receptor activation. To screen for agonists of the relaxin receptor, a HEK293T cell line stably transfected with RXFP1 was used. RXFP1 activation was assayed by changes in cAMP levels as detected with a time-resolved fluorescence energy transfer (TR-FRET) cAMP detection kit.\nNCGC Assay Protocol Summary: This is a cell-based assay for cAMP second messenger response to screen for agonists of the RXFP1 receptor. The assay was conducted in the presence of a PDE4 inhibitor (Ro 20174). The cells were lysed and the cAMP levels were measured with a TR-FRET cAMP kit. Presence of cAMP in the cell lysate disrupts binding between the cryptate-labeled anti-cAMP and d2-labeled cAMP pair, leading to a decrease in the TR-FRET signal. Data were normalized to the controls for basal activity (buffer only) and 100% activity (29 nM porcine relaxin). The EC50 values were determined from concentration-response data modeled with the standard Hill equation 1536-well assay protocol for the HEK293 RXFP1 cAMP assay: (1) Add 3 ul HEK293 RXFP1 cell culture. 2000 cells/well in DMEM/F12, 10% FBS, 1x Pen/Strep (dispensed offline with MultiDrop Combi). (2) Incubate 16-24 hr at 37C, 5% CO2. (3) Add 1 ul 400uM Ro20174 in DPBS, 0.05% BSA, 0.005% Tween 20. (3) Add 23 nl compounds in DMSO solution. Final concentration was 0.5 - 58 uM. (4) Incubate 30 min at 37C, 5% CO2. (5) Add 1 ul cAMP-d2 in lysis buffer (HTRF cAMP HiRange kit, CisBio). (6) Add 1 ul anti-cAMP antibody-cryptate in lysis buffer (HTRF cAMP HiRange kit, CisBio). (7) Incubate 30 min at room temperature. […]", "values": [
      {"smiles": "O=C(O)c1sc2cc(Cl)ccc2c1Cl", "activation": "26.2%"},
      {"smiles": "Nc1ncc2[nH]cnc2n1", "Potency": "13.8 µM (active)"},
      {"smiles": "CCC(Oc1cc(Cl)ccc1Cl)C(=O)N1CCC2(CC1)OCCO2", "note": "(centres undefined)", "activation": "3.75% [at 115 µM]"},
      {"smiles": "CCNC(=O)[C@H]1O[C@@H](n2cnc3c(N)ncnc32)[C@H](O)[C@@H]1O", "Potency": "0.308 µM (active)"}
    ]}
  ]
}
